Sensor-assay potency score (higher = more potent) data for 60 sequences are collected here from the OligoGym collection.

Among the targets are OTOP2; OTOL1; OTOP1; OSR1; P2RY6; PARN; PAQR6; PAQR4; PARP11; PALM2-AKAP2.
Common to all, as to test: pooled miR-30 sensor sort-seq; sequence = guide strand
Holding throughout (conditions): shRNA
Further: reference of the scale not given here.

Sequence ATCCACAGAATGACATTGCAGA registered a sensor-assay potency score (higher = more potent) in the experiment with OTOP2 of -0.488. With TTCCATTCCACTGTCTCCTTTG, in the experiment with OTOL1, the sensor-assay potency score (higher = more potent) is -0.205.

As to TTCCTCAGGACTTTTCTCTTGG, the sensor-assay potency score (higher = more potent) in the experiment with OTOP1 was 0.566. For TTGCTATTGTGTTCATACCAGC, the sensor-assay potency score (higher = more potent) in the experiment with OTOL1 is -1.39. Turning to TTCCACATGACATACAGCATGG, the sensor-assay potency score (higher = more potent) in the experiment with OTOP2 is -1.01. Consider TGATACTCTATGTTGAAGGGGT, for which the sensor-assay potency score (higher = more potent) in the experiment with OTOP1 was found to be 0.574.

For TTGGTGGTGAGTGTGAACATGA, the sensor-assay potency score (higher = more potent) with OTOP2 is -0.459. As to TGAACTGCTTCTTATTCTGGGC, the sensor-assay potency score (higher = more potent) with OTOL1 was -0.752. In the experiment with OTOL1, TAGGAAAAAACATATGTCCCAG displayed a sensor-assay potency score (higher = more potent) of -0.389. In the experiment with OSR1, TAGGTTGTAGGACTTGGTGAAG displayed a sensor-assay potency score (higher = more potent) of -1.09. With TAGAAATCCACCTCCACTGTGT, the sensor-assay potency score (higher = more potent) with OTOP2 worked out at 0.657. As for TTGGTGCTTTGACTCATTGAGG, the sensor-assay potency score (higher = more potent) with OTOP1 was -1.32. In turn, TTGCCAGCAGCATCATCGCAGT returned a sensor-assay potency score (higher = more potent) with OTOP2 of -1.22. Sequence TTTGGAGTGAATATATCTGTGG came in with a sensor-assay potency score (higher = more potent) with OSR1 of -0.758.

AAAACTGTTGTTATGTTCCCAA returned a sensor-assay potency score (higher = more potent) in the experiment with OTOP1 of -0.801. Sequence TAGAGCAGTTAAACTTCCCAGT came in with a sensor-assay potency score (higher = more potent) with OTOL1 of -0.7. Consider TCGATGATAAACATGTTCTGGA, for which the sensor-assay potency score (higher = more potent) with OTOP2 was 0.252. For the sequence TTGTCCTTTCACTCCTCCCAAA, in the experiment with OTOL1, the sensor-assay potency score (higher = more potent) was -1.46. Same read-out and setting: next, TTGAACTGCTTCTTATTCTGGG: 0.431.

TTTGGTAATTGGTTCTGCCATT: the sensor-assay potency score (higher = more potent) with OTOL1 is -0.925. In the case of AAACAATGTGATACTACCGCGC, in the experiment with OTOP1, the sensor-assay potency score (higher = more potent) is -0.348. Take TTCTCTGGACTTGAACTGCTTC: the sensor-assay potency score (higher = more potent) with OTOL1 was -0.336.

Take TTGCAGACTGTGACCACCCGAA: in the experiment with OTOP1, the sensor-assay potency score (higher = more potent) was 0.116. Consider TTGGCATAGAAGAGGAAGCGGA, for which the sensor-assay potency score (higher = more potent) in the experiment with P2RY6 is -1.

The sequence TTGGGCATAGTTGTAGATGAGC showed a sensor-assay potency score (higher = more potent) in the experiment with P2RY6 of -1.06. In the case of TTCATGACAGCCTACAACCGTG, in the experiment with PARN, the sensor-assay potency score (higher = more potent) is -0.783. As for TGAGGACACAGTCCAAAGCCGA, the sensor-assay potency score (higher = more potent) in the experiment with PAQR6 is -1.67. Turning to TTTATTGATGTCATCCAGGGTC, the sensor-assay potency score (higher = more potent) in the experiment with PAQR4 turned out to be 0.153.

In the case of TGTGAAAGCAGCAATAATGAGT, the sensor-assay potency score (higher = more potent) in the experiment with PAQR6 is -0.688. GAACTTATTGAACTGCAGGTGC: the sensor-assay potency score (higher = more potent) in the experiment with PAQR4 is -1.19.

In the experiment with PARP11, TTTAATTCGGTTGCGATCCATC displayed a sensor-assay potency score (higher = more potent) of -0.893.

TAGAAGAGGCTGCGCAGGCAGC registered a sensor-assay potency score (higher = more potent) with PAQR4 of -1.34.

With TTGGTCATCTGGAAGGAGCTGA, the sensor-assay potency score (higher = more potent) with PAQR6 was 0.592. Same read-out and setting: to TAGGTTCCCAGCTGCAGCCAAG belongs -1.67.

TTGGTGGCACATAAAGAGGTGA yielded a sensor-assay potency score (higher = more potent) with PAQR4 of -0.895. Sequence TAGCTTTCTGCATATTTGCTGG yielded a sensor-assay potency score (higher = more potent) in the experiment with PARN of -0.898. Consider TCGTTGTGCAGGTAGAAGAGGC, for which the sensor-assay potency score (higher = more potent) with PAQR4 is -0.773.

As for ATACATAGGACAGAGCTCCTGC, in the experiment with PARN, the sensor-assay potency score (higher = more potent) was determined as 0.763. For the sequence TTGTCAATCATGCTTGCGCGTT, in the experiment with PALM2-AKAP2, the sensor-assay potency score (higher = more potent) was -1.12.

Take TTATTGAACTGCAGGTGCGGCG: in the experiment with PAQR4, the sensor-assay potency score (higher = more potent) is -1.14. Consider TAAGCTTCTGATACCTCTCTTC, for which, in the experiment with PARN, the sensor-assay potency score (higher = more potent) is 0.34.

With TTTAGTATCCAAGAGTCTGGGG, in the experiment with PARN, the sensor-assay potency score (higher = more potent) was -0.201. In the experiment with PAQR6, TAATGAGTAGGTTCCCAGCTGC had a sensor-assay potency score (higher = more potent) of -0.176. In the experiment with PAQR4, TATTGAACTGCAGGTGCGGCGG yielded a sensor-assay potency score (higher = more potent) of -0.944. Take TTTATTAAAATCAAATCCCTGG: in the experiment with PARN, the sensor-assay potency score (higher = more potent) was found to be 0.307. Same read-out and setting: to TAGAAGTTAAATGACTTCGTTA belongs -0.166; to TAAACTTCTTTTGATCCTCAGG, -0.665. As for TTCTTCTTCATCTACTTTGCTG, the sensor-assay potency score (higher = more potent) with PARN was -0.0536.

In the experiment with PAQR6, TAGGCGAAGGCTCCTGTGCGGA registered a sensor-assay potency score (higher = more potent) of -1.44. TTGACATCTGGTGAGGATCTAT gave a sensor-assay potency score (higher = more potent) with PARN of -0.282.

TTCGTTGTGCAGGTAGAAGAGG: in the experiment with PAQR4, the sensor-assay potency score (higher = more potent) was -0.851. In the experiment with PAQR6, TCGTTGGTCATCTGGAAGGAGC showed a sensor-assay potency score (higher = more potent) of -1.68. Turning to TAGCAGGGCAGGGAGCCTGGAG, in the experiment with PAQR4, the sensor-assay potency score (higher = more potent) was -1.85.

In the experiment with PARN, TTTCTCTTTCCTACTGTGCTGG registered a sensor-assay potency score (higher = more potent) of 0.101.

Take TTGAACAGGAGAAGACACCTGA: the sensor-assay potency score (higher = more potent) in the experiment with PALM2-AKAP2 is 1.01. As for AAAGAGGTGATAGAGCACGGAG, the sensor-assay potency score (higher = more potent) with PAQR4 is -0.892.

In turn, TTGTCGAACAGGAATGGATAGG returned a sensor-assay potency score (higher = more potent) with PAQR6 of -0.865.

Take TTGATTTGCTTGTAACATGTTT: in the experiment with PALM2-AKAP2, the sensor-assay potency score (higher = more potent) is -0.674. Sequence TAGAGCACGGAGCCTGCAGGGG displayed a sensor-assay potency score (higher = more potent) in the experiment with PAQR4 of -1.54. On to TAGGCTGCAAGTCTGGTCCTTC, for which the sensor-assay potency score (higher = more potent) with PARN was found to be 0.109.
